We go through 60 molecules from PubChem BioAssay AID652257 (The Scripps Research Institute Molecular Screening Center, 2013).

By inhibition is commonly meant the drop in the measured response relative to a control, in per cent.

Among all 370,000 compounds or so, about 4,800 (1.3%) were called active. Many of the other results were omitted from the sample, so actives are more common in it than they were. Unmarked numbers belong to inactive results.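 How the source made its calls: active means inhibition above about 21% made by adding two undisclosed values (limit read from the data); inactive means the rest.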

Sequence of Protein arginine N-methyltransferase 1 (Homo sapiens) (Q99873 whole entry, looked up): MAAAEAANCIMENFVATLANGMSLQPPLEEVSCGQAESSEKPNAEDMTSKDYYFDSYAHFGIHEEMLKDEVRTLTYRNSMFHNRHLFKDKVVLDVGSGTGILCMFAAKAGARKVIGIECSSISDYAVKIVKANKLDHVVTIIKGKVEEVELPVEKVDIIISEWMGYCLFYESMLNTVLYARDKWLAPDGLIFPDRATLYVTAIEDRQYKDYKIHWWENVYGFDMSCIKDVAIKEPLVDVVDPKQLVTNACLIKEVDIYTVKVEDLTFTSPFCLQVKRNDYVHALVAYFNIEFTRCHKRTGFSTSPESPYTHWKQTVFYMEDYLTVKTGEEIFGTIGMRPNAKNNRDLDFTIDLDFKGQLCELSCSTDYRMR

This test has as its target Protein arginine N-methyltransferase 1 (Homo sapiens) (UniProt Q99873). Nature of the test: PRMT1 methyltransferase inhibitors, primary screen, biochemical, fluorescence polarization (AID 652257). The following applies: recombinant PRMT1, activity-based probe fluorescence polarization; at 2.79 µM; active compounds read high. In general terms: Polarisation of emitted light reports the rotation of a fluorescent probe.
With `CC(=O)O[C@@]1(C(C)=O)CCC2[C@H]3C=C(C)C4=CC(=O)CC[C@@]4(C)C3CC[C@]21C` (stereo not given in full), the inhibition was -2.39%.
Under `Cc1ccc(CN(C)C[C@@H]2OCc3cnnn3CCCC(=O)N([C@@H](C)CO)C[C@H]2C)cc1` stands -5.16%; under `Cc1c(NC(=O)/C=C/C(=O)O)cccc1[N+](=O)[O-]`, 70.3% (active); under `O=C(Cc1ccc(-c2ccccc2)cc1)NC(c1ccccc1)c1ccccc1`, 44.1% (active).
On to `O=C(O)CCN1C(=O)CC2(CCCCC2)C1=O`, for which the inhibition is 0.48%.
Take `O=C(CSc1nnc(COc2ccccc2)n1Cc1ccco1)c1ccc2ccccc2c1`: the inhibition was 4.78%.
Then `CCOC(=O)/C=C/C(=O)OCC(=O)NC(c1ccccc1)c1ccccc1`, with 8.52%.
Under `Cc1ccccc1NC(=O)Cn1nnc(-c2ccccc2F)n1` stands -2.95%; under `COc1ccc(N2C(=O)CC(Sc3n[nH]c(-c4ccc(C)cc4)n3)C2=O)cc1` (stereo not given), 66% (active); under `COc1cc(C(=S)NCc2ccccc2)cc(Br)c1O`, 27.5% (active).
Then `Cc1ccc2c(c1)N(CCCC(=O)NCc1cccnc1)C(=O)CO2`, with 0.38%; and `COc1ccc(/C=C2\CC3(OC(C)=O)CCCN2C3)cc1` (stereo not given), with 1.73%; and `CCn1c(=S)sc2c(=O)n(CC(=O)Nc3ccc(OC)cc3)c(C)nc21`, with 0.4%.
In the case of `COc1ccc(N=Nc2c(-c3ccc(OC)cc3)[nH]oc2=O)cc1`, the inhibition is -0.55%.
Under `CCOC(=O)C(NC(=O)CC(C)C)(Nc1sc2c(c1C(N)=O)CCCC2)C(F)(F)F` (stereo not given) stands 0.14%; under `CC(=O)Nc1nc2ncccn2c1-c1ccc(C(F)(F)F)cc1`, 5.51%.
Then `Cc1ccccc1CN1CCCCC(NC(=O)Nc2ccccc2F)C1=O` (stereo not given), with -0.07%; and `S=c1[nH]nc(-c2ccco2)n1/N=C/c1ccc(Br)s1`, with 34.3% (active).
Under `COC(=O)[C@@]1(Sc2ccc(C)cc2)CC(=O)N(c2cccc(SC)c2)[C@@H]1c1ccccc1` stands 4.3%; under `CCCn1nnnc1NCc1ccc(CC)cc1`, 1.58%; under `COC(=O)c1cccnc1NC(=S)NC(C)C`, -1.9%.
Turning to `COc1ccc(C(=O)N2CCN(c3ccc(C(C)=O)cc3F)CC2)cc1S(=O)(=O)NC1CC1`, the inhibition is 2.01%.
Then `S=c1[nH]c2ccccc2c2ccccc12`, with 13.6%; and `Cc1ccc(C(=O)C2CCN(CC(=O)NCCC(C)C)CC2)cc1`, with 4.05%; and `Cc1nc(N)[nH]c(=O)c1Oc1cccc(C(F)(F)F)c1`, with -1.54%.
With `O=C(CSc1ccccc1)Nc1cccc(S(=O)(=O)N2CCCCC2)c1`, the inhibition is -5.2%.
As for `CN(CC(=O)Nc1ccc(C(N)=O)cc1)S(=O)(=O)c1ccc2c(c1)OCCO2`, the inhibition is -3.91%.
On to `C=CCN(C)CC#Cc1ccccc1`, for which the inhibition is -2.36%.
Then `O=C(CN1CCc2ccccc21)NC(c1ccccc1)c1ccccc1`, with -3.28%.
Then `O=C(NCCCc1ccccc1)[C@H](Cc1ccccc1)NC1(C(=O)NCCc2c[nH]c3ccccc23)CCC1`, with 4.62%.
Take `O=c1[nH]c2ccccc2s1`: the inhibition was 5.51%.
Then `Nn1c(SCC(=O)N2c3ccccc3Sc3ccccc32)nnc1-c1n[nH]c2c1CCC2`, with 5.44%.
As to `O=C(COC(=O)Cn1cnc2ccccc21)Nc1cccc2c1C(=O)c1ccccc1C2=O`, the inhibition is 26.1% (active).
On to `CN(C)[C@@H]1C(=O)C(C(N)=O)=C(O)[C@@]2(O)C(=O)C3=C(O)c4c(O)ccc(Cl)c4[C@@H](O)[C@H]3C[C@@H]12`, for which the inhibition is 32% (active).
Take `COC(=O)C1(CCSC)NC(c2ccc(OC)cc2OC)C2C(=O)N(c3cccc(C(C)=O)c3)C(=O)C21` (stereo not given): the inhibition was -3.15%.
As for `O=C(CSc1nc2nccnc2c(=O)n1Cc1cccs1)Nc1ccccc1F`, the inhibition was 5%.
Under `O=C(O)C1CCN(C(=O)c2cc(F)cc3c2OCOC3)CC1` stands -0.21%; under `Cc1nc2ccc(S(=O)(=O)NCC(=O)O)cc2s1`, 36.9% (active).
Then `NS(=O)(=O)c1ccc(NC(=S)NC(=O)c2cccnc2)cc1`, with 0.33%.
Regarding `CCc1ccc(-n2c(=S)sc3c(=O)n(-c4ccccc4OC)c(=S)[nH]c32)cc1`, the inhibition is 84.4% (active).
Under `COc1ccc(NC(=O)C(C)SCc2ccccc2)cc1` (stereo not given) stands 1.07%; under `CC(=O)Oc1ccc(C(C)=O)c2c1OCCO2`, -0.56%.
Then `CC(C)CCC(=O)Nc1cc(S(=O)(=O)N2CCOCC2)ccc1N1CCCC1`, with -0.42%; and `CC1(C(=O)NCc2ccc3c(c2)OCO3)CCN1C(=O)Cc1cccc2ccccc12` (stereo not given), with 24.5% (active); and `CC1CCCCC1NC(=O)COC(=O)Cc1ccc(Br)cc1` (stereo not given), with -4.22%.
Regarding `Cc1nc(SCC(=O)NC2CCCC2)[nH]c(=O)c1C`, the inhibition is 1.36%.
Take `O=C(CSc1n[nH]c(-c2cccnc2)n1)Nc1ccnc2ccccc12`: the inhibition is -1.69%.
Under `O=C(c1ccc(Cl)s1)N(Cc1nnc(-c2ccccc2Cl)o1)C1CC1` stands 1.28%; under `O=C(COC(=O)Cn1[nH]c(=O)c2ccccc2c1=O)Nc1ncc(Cl)cc1Cl`, -0.63%.
Then `CC(C)(C)C(=O)NCCCNc1ccc([N+](=O)[O-])cc1`, with 9.07%; and `O=C(CN1CCN(S(=O)(=O)c2cc(Cl)ccc2Cl)CC1)c1ccc(O)c(O)c1`, with 18.9%; and `O=C(Nc1ccc(Br)cc1)OCCN1C(=O)CCC12CCC(c1ccccc1)CC2` (stereo not given), with -1.94%.
Then `O=C(Oc1ccccc1Cl)c1ccc(N2CCOCC2)c([N+](=O)[O-])c1`, with -1.29%; and `O=S(=O)(c1ccc(Sc2nnc3ccccn23)nc1)N1CCOCC1`, with 65.8% (active).
For the molecule `COc1ccc([C@H]2OC(=O)C[C@H]2C(=O)N2CCN(c3ccccc3F)CC2)cc1OC`, the inhibition is -4.27%.
Then `CCCCC(=O)NC(c1ccc(OC)c(OC)c1)c1ccc2cccnc2c1O` (stereo not given), with -1.04%; and `Cc1ccc(Cc2c(-c3ccc(Cl)cc3)nc3c4ccccc4ccn23)cc1`, with -0.73%.
Under `CC(=O)OC12CCCN(C1)/C(=C/c1ccncc1)C2` (stereo not given) stands -0.73%; under `C=CCN1C(=O)[C@H](CC(=O)NCCCN2CCCC2=O)[C@@]2(C(=O)OCC)CCCC=C12`, 0.15%.
Under `C=CC1=CCN(S(=O)(=O)C(C)(C)C)[C@@H]1CCO` stands -1.03%.
